Bim-Bcl-W – inhibitors of Bim-Bcl-W interaction, human | Q92843 | bead-based flow cytometry, Bim peptide-Bcl-W binding | inhibition, % at 10 µM | hit rate 0.02% among 190,000;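 also: 0% = bound tracer without compound and 100% = peptide blocker; higher means less fluorescent Bim peptide bound to Bcl-W beads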
Bim-Bcl-B – human Bim-Bcl-B interaction inhibition; Q9HD36; bead-based flow cytometry, Bim peptide-Bcl-B binding; inhibition, % at 10 µM; hit rate 0.073% among 190,000;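 also: 0% = tracer peptide without compound and 100% = reference inhibitor peptide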
Bfl-1 Bim block – disrupts Bim binding to human Bfl-1 | Q16548 | Bead-based flow cytometry, Bim-Bfl-1 binding inhibition | inhibition, % at 10 µM | hit rate 0.12% among 190,000 | AID 1008;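 also: 0% = wells without compound plus tracer and 100% = blocker peptide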
Target sequence (Q16548 whole entry, looked up): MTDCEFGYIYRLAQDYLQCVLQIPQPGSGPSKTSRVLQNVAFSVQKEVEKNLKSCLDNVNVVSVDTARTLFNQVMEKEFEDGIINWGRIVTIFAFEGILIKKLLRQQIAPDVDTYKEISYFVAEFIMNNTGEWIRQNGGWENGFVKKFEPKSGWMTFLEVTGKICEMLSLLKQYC
PKD1 kinase inh – inhibitors of human PKD1 kinase. Q15139. PKD1 kinase fluorescence polarization assay. inhibition, % (no concentration beside the values). hit rate 0.056% among 200,000. AID 797; in the data active = inhibition above about 50%
Bim-Bcl-XL – inhibitors of Bim-Bcl-XL interaction, human; Q07817; Bim peptide-Bcl-XL binding, bead flow cytometry, fluorescence; inhibition, % at 10 µM; hit rate 0.04% among 190,000; AID 1007
Bim-Bcl-2 – disrupts Bim peptide binding to human Bcl-2; P10415; Bead-based flow cytometry, Bim peptide-Bcl-2 binding; inhibition, % at 10 µM; hit rate 0.06% among 190,000; in the data active = inhibition above about 40%;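 also: 0% = no compound wells with probe peptide and 100% = reference peptide inhibitor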
Bim-Bcl-XL DR – confirmation of regulators of human Bim-Bcl-XL interaction; shares compounds with Bfl-1 Bim block; bead-based flow cytometry, Bim-Bcl-XL binding; inhibition of binding at 100 µM; 40 tested, under 10 active; AID 2084; call rule not given here
* marks the source's active call; other numbers are inactive results; x = not tested or not shown. Rows were chosen to be rich in hits. Some 0.24% of all compounds tested hit in one or more screens of this group. Rule as the data show it, unless noted: active = inhibition above about 40%.

SMILES	Bim-Bcl-W	Bim-Bcl-B	Bfl-1 Bim block	PKD1 kinase inh	Bim-Bcl-XL	Bim-Bcl-2	others
O=C1NC(=O)C2(Cc3c(nc4ccccn4c3=O)N3CCCCCC32)C(=O)N1Cc1ccccc1 (centres undefined)	0.0	59.0*	-1.0	-7.5	-4.0	4.0	Bim-Bcl-XL DR=3.82
CN1CC(C(=O)c2ccc(F)cc2)C(c2c(F)cccc2Cl)C1 (centres undefined)	5.0	0.0	5.0	7.0	7.0	0.0
COC(=O)C1C2c3ccccc3OC1(C)N=c1s/c(=C/c3cnn(C)c3C)c(=O)n12 (centres undefined)	19.0	73.0*	11.0	-7.8	18.0	27.0
O=P(NCc1ccccc1)(Oc1ccccc1)Oc1ccccc1	-4.0	0.0	4.0	-3.4	-6.0	-1.0
Cc1ccc2c(c1)C1CN(C)CCC1N2C(=O)Nc1cccc(Cl)c1 (centres undefined)	16.0	x	x	-1.3	19.0	85.0*
Cc1nn(Cc2ccccc2)c(Cl)c1C(=O)OCC(=O)N1CCCC1	0.0	-3.0	-6.0	0.7	-5.0	0.0
Cc1ccc(-c2nc(N3CCOCC3)s[n+]2-c2ccccc2)cc1	4.0	-42.0	53.0*	2.7	11.0	13.0
Cc1ccc2c(c1)C1CN(C)CCC1N2C(=S)Nc1cccnc1 (centres undefined)	-1.0	-7.0	-4.0	-5.0	-2.0	-3.0
CC(=O)NC(Cc1ccc(N(CCCl)CCCl)cc1)C(=O)NCC(=O)NCC(=O)O (centres undefined)	0.0	-4.0	-3.0	1.6	0.0	-1.0
COc1ccc(C2CN(C)CC2C(=O)c2ccc(F)cc2)cc1Cl (centres undefined)	2.0	77.0*	59.0*	-9.6	4.0	81.0*

Screening results (PubChem)
